# Screening results (PubChem BioAssay)
# HCMV antiviral – inhibitors of human cytomegalovirus; HFF cells, HCMV-luciferase reporter, 72 h; hits give low values; activity change, negative = inhibition, % at 57.5 µM; hit rate 4.5% among 410,000; in the data active = activity change below about -60%; inconclusive = no clear call, values can overlap the other calls; inactive = above about -39%; also: % is scaled to controls: 0 for no effect and ±100 for the full control effect
#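 Human foreskin fibroblasts infected with luciferase-reporter HCMV at MOI 1 PFU/cell, compounds at two doses. Luciferase measured 72 h post infection; normalized to buffer-only basal and Salinomycin (10uM) controls.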
# Pf growth 48h – inhibits P. falciparum growth in the first generation, 48 h. P. falciparum luciferase growth in erythrocytes, 48 h. Potency, µM (highest dose often 28.7 µM), without a hit: at the top dose activity change, negative = inhibition, most hits filed as inhibitors. hit rate 5.9% among 310,000. AID 504832; also: potency is read from the fitted curve at half-maximal effect; % is scaled to controls: 0 for no effect and ±100 for the full control effect
#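 Parasite viability was followed by luminescence of a genomically integrated firefly luciferase. Cultures held 0.1% parasitemia at 2% hematocrit (final), incubated under 5% CO2 at 37 C.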
# Shiga toxin inh – inhibitors of Shiga toxin in Vero cells; inhibition, % at 38.7 µM; Vero cells, Shiga toxin protein synthesis inhibition reporter; hit rate 9.2% among 290,000; AID 2315; in the data active = inhibition mostly above about 28%, no sharp cut-off; inactive = mostly below about 43%; also: 0% is about no effect
# Pf growth 96h – inhibits malaria parasite growth, 96 h. P. falciparum luciferase reporter growth, 96 h. Potency, µM (series often up to 28.7 µM), for inactives: at the top dose activity change, negative = inhibition, hits mostly inhibitors. hit rate 6.9% among 320,000. AID 504834; also: potency is read from the fitted curve at half-maximal effect; % is scaled to controls: 0 for no effect and ±100 for the full control effect
#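 P. falciparum expressing integrated firefly luciferase, in erythrocytes at 2% hematocrit, 0.05% parasitemia, incubated with compounds 96 h at 37 C, 5% CO2. Growth inhibition read as loss of luminescence; two-generation exposure targets delayed-death apicoplast inhibitors.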
# Cycloheximide cs – affects cycloheximide protein synthesis inhibition readout, counter-screen | max response, % | hit rate 12% among 300,000 | cell reporter, cycloheximide protein synthesis inhibition counterscreen; in the data active = max response mostly above about 13%, no sharp cut-off; inactive = mostly below about 14%; also: read at 38.3 µM for the half of the compounds with a filed dose; 0% is about no effect
# Starred values were filed as active, the others as inactive; ? = inconclusive; · = not tested or not shown. The list is not random: actives were taken first. Their share in the collection is about 20%. Unless noted, calls follow the shape of the dose curve; as a rule, active = well fitted inhibition curve with a large enough effect; inconclusive = small, poorly fitted or top-dose-only effect, or another doubt; inactive = no such curve, though single readings can be large or run the other way.
SMILES,HCMV antiviral,Pf growth 48h,Shiga toxin inh,Pf growth 96h,Cycloheximide cs
CN1CCN(C(=O)c2ccc(-c3cccs3)s2)CC1,-17,107%,55*,255%,42*
COc1ccc(C)cc1NC(=O)COC(=O)C1COc2ccccc2O1 (stereo not drawn),-92*,·,·,·,·
O=c1cc(CSc2nnc(-c3ccccc3)o2)c2ccccc2[nH]1,3,22%,5,?,10*
CC1(C)NC(=O)N(CCCCOc2ccc(Cl)cc2)C1=O,4,·,-6,?,-3
O=C(Nc1nc(-c2ccc(-c3ccccc3)cc2)cs1)c1cc([N+](=O)[O-])ccc1N1CCOCC1,20,0%,30,19%,-4
CCc1ccccc1NC(=O)CN1C(=O)CCc2cc(S(=O)(=O)N3CCCCC3)ccc21,4,·,·,·,·
Cc1ccc(C(=O)O/N=C(\N)c2ccccn2)c(Cl)c1,-80*,?,·,?,-11
CCCOc1ccc(F)cc1-c1cc(C(=O)NCc2cccc(Cl)c2)[nH]n1,-17,·,·,·,·
CCOc1ccc(/C=N/n2c(-c3ccccc3)n[nH]c2=S)cc1,?,-2%,-3,25%,3
Cc1ccc(S(=O)(=O)c2cc3c(=O)n4ccccc4nc3n(C3CCCC3)c2=N)cc1,8,5.2µM*,-7,9%,-4
COc1ccc(-n2c(N)cc(=O)[nH]c2=O)cc1,·,12%,-6,22%,-1
Cc1cccc2cc(C#N)c(NCCNC(=S)NCCCN3CCOCC3)nc12,-26,10µM*,-12,-17%,-2
COc1ccc(CCNC(=O)C(=O)NCC(c2cccs2)S(=O)(=O)c2ccc(F)cc2)cc1 (stereo not drawn),-30,·,·,·,·
Cc1ccsc1C(=O)OCC(=O)N1CCN(C(=O)c2ccco2)CC1,29,18%,26*,8%,33
Cc1ccc(C2NC(=O)c3c(sc4c3CCN(C)C4)N2)o1 (stereo not drawn),-18,·,-13,3.7µM*,-2
Cc1c(C(=O)O/N=C(\N)c2ccccn2)cccc1[N+](=O)[O-],8,-29%,28,?,22*
CN(C)C(=O)NC1CCCCCCC1,·,·,-6,·,1
Cc1cc(OCC(=O)N(C)C2CCCCC2)cc(C)c1Cl,39,-2%,91*,-5%,42*
COc1ccc2cc3c(N)nn(C(=O)c4cccc([N+](=O)[O-])c4)c3nc2c1,-86*,-9%,-9,-24%,-2
Cc1nc2nc(SCC(=O)NC3CCCCC3)nn2c(C)c1Cc1ccccc1Cl,12,·,·,·,·
COc1ccc2cc(CO)c3cc(OC)c(OC)cc3c2c1,-14,·,·,·,·
Cc1ccc(-c2cnc(C3CC3)o2)cc1S(=O)(=O)Nc1ccccc1,·,?,-3,15µM*,-8
CC(C)NC(=O)CCc1nnc(Cc2cccc(C(F)(F)F)c2)o1,13,57%,92*,-19%,28*
CCOc1ccc2nc3c(cc2c1)CN(CCOC)C(=NC)S3,10,?,15,2.1µM*,13
CCOC(=O)c1cc2oc(C(c3nnnn3C3CCCCC3)N3CCOCC3)cc2[nH]1 (stereo not drawn),15,9.3µM*,0,9.3µM*,-1
SMILES,HCMV antiviral,Pf growth 48h,Shiga toxin inh,Pf growth 96h,Cycloheximide cs
Cc1ccc(C(=O)NCC(=O)OCC(=O)Nc2cc(C)c(C)cc2[N+](=O)[O-])cc1,-16,40%,8,10%,6
Cc1ccc(S(=O)(=O)N2CCN(c3nc(-c4ccc(F)cc4)nc4cc(Cl)ccc34)CC2)cc1,·,·,-5,·,2
COC(=O)/C(C#N)=C/c1c(N2CCN(c3cccc(Cl)c3)CC2)nc2c(C)cccn2c1=O,?,?,-9,?,-4
Cn1cc(C(=O)N/N=C/c2ccc3c(c2)OCO3)c2ccccc21,6,10%,58*,-7%,40*
CCC(C)c1ccc(NC(=O)COc2c(F)c(F)c(C(F)(F)F)c(F)c2F)cc1 (stereo not drawn),-23,8%,10,2.1µM*,-1
CC(C)CC1C(=O)N(Cc2cn(CC3CCCCC3)nn2)CCS(=O)(=O)N1Cc1ccc(-c2ccc(Cl)c(Cl)c2)cc1 (stereo not drawn),-9,·,·,·,·
O=S(=O)(c1ccccc1)c1nc(-c2ccc(F)cc2)oc1N1CCCCCC1,-21,·,·,·,·
Cc1ccc(CNC(=O)C2CCC(=O)N(Cc3cccc(F)c3)C2)s1 (stereo not drawn),8,·,·,·,·
COc1ccc(C(=O)C2CCCN(C(=O)c3cccnc3OC)C2)c(C)c1 (stereo not drawn),11,?,25,-17%,7
